HCMV inh – inhibitors of human cytomegalovirus; HFF cells, HCMV-luciferase reporter, 72 h; stronger effect = lower value; activity change, negative = inhibition, % at 57.5 µM; 410,000 tested, 4.5% active; AID 1259415; in the data active = activity change below about -60%; inconclusive = no clear call, values can overlap the other calls; inactive = above about -39%
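Compounds were evaluated in HFFs infected with an HCMV luciferase reporter virus (MOI 1 PFU/cell). Luciferase in lysates collected 72 h post infection served as the replication measure.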
VACV Venus inh – inhibitors of vaccinia virus (Venus reporter) | Vaccinia virus Venus reporter expression, fluorescence | Potency, µM (series often up to 36.5 µM), for inactives: top-dose activity change, negative = inhibition, usual class: inhibitors | 330,000 tested, 0.46% active; calls by dose curve; tested in A549 cells; note: potency is the fitted concentration of half-maximal effect; nearly all actives have a fitted effect of over 30% in size
Vaccinia mCherry – inhibitors of vaccinia virus infection (mCherry reporter signal); Potency, µM (top dose mostly 36.5 µM), for inactives: at the highest dose activity change, negative = inhibition, most hits filed as inhibitors; 310,000 tested, 0.63% active; AID 720579; Vaccinia virus mCherry reporter infection, fluorescence; calls by dose curve; tested in A549 cells; note: potency is the fitted concentration of half-maximal effect; nearly all actives have a fitted effect of over 35% in size
LmPK inh – LmPK (Leishmania mexicana) enzyme inhibition | Q27686 | purified LmPK, Kinase-Glo ATP luminescence, 1 h | Potency, µM (highest dose often 57.5 µM), for the others: at the highest dose activity change, negative = inhibition, usual class: inhibitors | 290,000 tested, 0.37% active | AID 1721; note: potency is the fitted concentration of half-maximal effect
Target sequence (Q27686 whole entry, looked up): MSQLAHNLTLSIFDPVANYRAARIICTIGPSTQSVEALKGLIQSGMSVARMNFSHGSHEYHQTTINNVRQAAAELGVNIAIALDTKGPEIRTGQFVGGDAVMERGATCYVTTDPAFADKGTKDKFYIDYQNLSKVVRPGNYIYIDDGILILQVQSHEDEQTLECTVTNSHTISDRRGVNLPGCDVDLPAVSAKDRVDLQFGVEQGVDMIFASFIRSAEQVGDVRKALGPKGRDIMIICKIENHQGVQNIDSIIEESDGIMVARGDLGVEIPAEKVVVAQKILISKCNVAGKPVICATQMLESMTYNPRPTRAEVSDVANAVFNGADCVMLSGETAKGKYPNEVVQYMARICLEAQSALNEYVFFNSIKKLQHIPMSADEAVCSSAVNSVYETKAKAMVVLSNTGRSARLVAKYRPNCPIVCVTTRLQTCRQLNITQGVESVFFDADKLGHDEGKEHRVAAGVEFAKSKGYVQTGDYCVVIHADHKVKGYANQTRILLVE
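qHTS format; LmPK 0.1 nM; substrates PEP 0.5 mM and ADP 0.1 mM. One-hour room-temperature incubation, then coupled luciferase luminescence; 0.5 nM enzyme wells mark activation.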
TbPYK inhibitor – inhibitors of Trypanosoma brucei pyruvate kinase; Q57TT1; TbPYK enzyme, Kinase-Glo Plus ATP luminescence, 45 min; Potency, µM (highest dose often 76.8 µM), for the others: at the highest dose activity, negative = inhibition, hits mostly inhibitors; 410,000 tested, 0.12% active; note: potency is the fitted concentration of half-maximal effect; nearly all actives have a fitted effect of over 50% in size
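Readout: single end-point luminescence (Kinase-Glo Plus, 10 min). Reaction conditions were TbPYK/substrate plus 130 uM ADP, 45 min at RT, pH 7.2 TEA buffer. No-enzyme wells served as controls, and data were normalized before concentration-response fitting.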
Active calls of the source: *; i = inactive; ? = inconclusive; / = no result shown; + = active, no number; [ ] = dose if it differs, or a comment. This is a sample that favours compounds with a hit; in the whole collection about 5% have one here. Unless noted, calls come from the whole dose curve; as a rule, active = well fitted curve in the direction sought with a large enough effect; inconclusive = small, poorly fitted or top-dose-only effect, or another doubt; inactive = no such curve, though single readings can be large; an effect the other way counts as inactive or inconclusive. % is set by controls: 0 for no effect and ±100 for the full control effect.

SMILES | HCMV inh | VACV Venus inh | Vaccinia mCherry | LmPK inh | TbPYK inhibitor
O=C1C2CC=CCC2C(=O)N1c1nccs1 (stereo not given) | 3 | -6% | -7% | / | 0%
O=P(O)(O)O | / | / | / | / | 2%
Clc1ccc(-c2nc3ccccn3c2CN2CCOCC2)cc1 | 19 | / | / | 1% | -2%
O=C(CNC(=O)c1ccc(Br)o1)NCc1cccc(Cl)c1 | 2 | 2% | i | -10% | 1%
COc1cccc(C2C(C(=O)Nc3ccccc3)=C(C)Nc3nnnn32)c1OC (stereo not given) | -100* | -13% | -14% | / | 0%
COc1ccc(-c2coc3c(C(=O)Nc4cc(OC)c(OC)c(OC)c4)cccc23)c(C)c1 | -65* | ? | -17% | / | 1%
N#C/C(=C\c1coc2ccc(O)cc2c1=O)C(=O)Nc1nc2ccccc2s1 | -73* | / | / | 2% | -14%
CCC(=O)c1c[nH]c(C(=O)NCCc2ccccn2)c1 | 44 | -11% | / | -1% | -8%
Cc1ccc(C2Nc3cc(C)c(C)cc3-n3c(-c4ccccc4)c4c(=O)n(C)c(=O)n(C)c4c32)o1 (stereo not given) | -1 | -13% | -19% | / | 5%
O=C(Nc1c2c(nc3ccccc13)CCCC2)c1cccc([N+](=O)[O-])c1 | -64* | -9% | -3% | 4% | -2%
Cc1ccc(C)c(S(=O)(=O)c2nnn3c2nc(NCc2ccc4c(c2)OCO4)c2sccc23)c1 | -79* | ? | -26% | / | -7%
O=C(NCc1cccc(Cl)c1)c1oc(=O)c2ccccc2c1-c1ccccc1 | -69* | -4% | -3% | / | -5%
COc1ccc(Nc2nnc(-c3ccc(C)c(S(=O)(=O)N4CCOCC4)c3)c3ccccc23)cc1 | -99* | -25% | -18% | / | -1%
O=C(c1ccccc1)N1CCC2(CC1)NCCc1[nH]cnc12 | 34 | / | / | -4% | 1%
CCOC(=O)C(NC(=O)c1ccccc1)(Nc1cccc(C)n1)C(F)(F)F (stereo not given) | ? | 6% | 1% | 0% | 5%
C=CCC(C#N)(c1ccc(OC)c(OC)c1)c1cnccn1 (stereo not given) | -65* | 0% | i | / | -1%
O=C(N/N=C/c1ccccc1)c1ccco1 | 56 | -10% | -15% | ? | -1%
O=C(NCc1ccc(F)cc1)Nc1cccc([N+](=O)[O-])c1 | -28 | -3% | -9% | -2% | 7%
Cn1c(CN2CCOCC2)nc2cc(NC(=O)c3ccc(F)cc3)ccc21 | -75* | -15% | -4% | -4% | 2%
COc1ccc(/C=N\NC(=O)c2ccccc2F)cc1COc1ccc(F)cc1F | -80* | -22% | -8% | -5% | 4%
CS(=O)(=O)c1ccc(S(=O)CC(=O)OCc2ccccc2)c([N+](=O)[O-])c1 (stereo not given) | -101* | -14% | -22% | 0% | 5%
COc1ccccc1/C=C/c1nc(C#N)c(NCC(C)C)o1 | -70* | -8% | i | / | -3%
COc1cc(C(C[N+](=O)[O-])c2c(C)cc3ccccn23)ccc1O (stereo not given) | -64* | 4% | -1% | -4% | ?
Cc1ccc(C(=O)N2CCCCC2)cc1NC1=C(Cl)C(=O)N(Cc2ccccc2)C1=O | -66* | / | / | / | -12%
CCSc1ncc(Cl)c(C(=O)Nc2ccc(S(=O)(=O)Nc3ncccn3)cc2)n1 | 10 | -4% | -18% | -4% | -8%
SMILES | HCMV inh | VACV Venus inh | Vaccinia mCherry | LmPK inh | TbPYK inhibitor
CCOC(=O)c1c(C)[nH]c(C)c1C(=O)CSc1nc2ccccc2c(=O)n1-c1ccc(CC)cc1 | ? | ? | ? | -1% | -3%
O=C(NCc1ccccc1)C1CC(=O)N(C2CCCCCC2)C1 (stereo not given) | 3 | -8% | -1% | -2% | -10%
CCCOCc1cc(CN2CCN(c3cccc(Cl)c3)CC2)c(O)c2ncccc12 | -97* | -23%[7.34 µM] | 2.8µM* | / | -4%
CC(=O)c1nccs1 | / | -9% | -13% | / | -6%
Cc1cccc(NC(=O)Cn2cc(C(=O)c3ccco3)c3ccccc32)c1C | -88* | ? | -6% | / | -4%
O=C(/C=C\Nc1cccc(F)c1)c1cccs1 | 70 | -7% | -15% | ? | -7%
OC(c1ccco1)c1nc(-c2ccc(F)c(Cl)c2)cs1 (stereo not given) | -65* | -5% | i | / | -7%
CSc1nc2sc3c(c2c(=S)[nH]1)CC(C)(C)OC3 | 30 | -9% | i | -6% | -23%
CCOC(=O)c1cc(-c2ccccc2)n(-c2cccc(C(=O)Nc3ccc(OC)cc3)c2)c1C | + | -7% | 1% | / | -4%[15.4 µM]
O=C(Nc1ccn(CCCNCC(c2ccccc2)c2ccccc2)c(=O)n1)OCc1ccccc1 | -36 | 11µM* | 13µM* | / | 1%
CCOc1cccc(CN2CCCC(N3CCN(c4cccc(Cl)c4)CC3)C2)c1O (stereo not given) | 49 | -9% | -17% | 0% | 1%
COc1ccc(C(=O)Nc2ccc(S(=O)(=O)N3CCOCC3)cc2)cc1 | -39 | -12% | -17% | / | 4%
COc1cccc(-c2nn(C)c3sc(C(=O)NCCc4cccc(C)c4)cc23)c1 | -69* | -29% | ? | / | 0%
S=C(Nc1cccnc1)Nc1cccc2cnccc12 | -36 | -5% | -7% | 1% | 1%
COc1ccccc1OCc1n[nH]c(=S)n1Cc1ccccc1 | -7 | -13% | -15% | -1% | 4µM*
Cc1nc2ccccn2c1-c1csc(Nc2cccc(O)c2)n1 | ? | ? | ? | 0% | -1%
COc1ccccc1NC(=S)NC1CCCCCCCCCCC1 | -61* | / | / | 5% | 4%
CCOC(=O)C1(CC2CC2)CCN(Cc2cnc(-c3ccc(OC)cc3)nc2)CC1 | -62* | / | / | 7% | 1%
COc1ccccc1N1CCN(c2ncnc3c2cnn3-c2cc(Cl)ccc2C)CC1 | ? | 10µM* | 10µM* | / | 1%
COc1ccc(C(=O)/C=C/c2ccc(O)cc2)c(O)c1C/C=C(\C)CCC=C(C)C | -105* | -4% | -4% | / | -1%
N#Cc1ccc(NC(=O)CSc2nc3[nH]c(=O)cc(O)c3s2)cc1 | -92* | / | / | / | -6%
O=C(Nc1ccc2c(c1)nc1n2CCSC1)c1ccccc1 | -8 | / | / | 16µM* | -18%
COc1ccc(CNc2cc(C)nc3ncnn23)c(OC)c1 | -81* | / | / | 0% | 5%
O=C(Cn1c(=O)c2sccc2n(Cc2ccc([N+](=O)[O-])cc2)c1=O)NCCc1ccccc1 | -73* | -24% | -20% | 1% | -4%
COc1ccccc1CCc1nnc(CCC(=O)N(C)Cc2cccc3cnccc23)o1 | -20 | -15% | -8% | -2% | 4%
